HCMV antiviral – blocks human cytomegalovirus replication | AID 1259415 | 410,000 compounds, 4.5% hits | HFF cells, HCMV-luciferase reporter, 72 h; hits give low values | activity change, negative = inhibition, % at 57.5 µM; in the data active = activity change below about -60%; inconclusive = no clear call, values can overlap the other calls; inactive = above about -39%
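Inhibition of viral replication was scored as loss of reporter luminescence in HFFs infected with HCMV-luciferase (MOI 1 PFU/cell) for 72 h; compounds tested at 2 doses, normalized to buffer and Salinomycin controls.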
HCV inhibitor – HCV inhibition; Huh7.5.1 HCVcc-Cre infection, luciferase reporter, 44 h; Potency, µM (doses to about 41.8 µM), most hits filed as inhibitors; 340,000 compounds, 3.4% hits; AID 651820
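HCVcc-Cre virus at an moi near 0.5 was added right after compound to cells cultured 4 h from seeding (1,000 cells/well). Luciferase activity was determined 44 h later, 15 min after substrate addition at RT.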
Pf growth 96h – P. falciparum growth inhibition at 96 hours | 320,000 compounds, 6.9% hits | AID 504834 | P. falciparum luciferase reporter growth, 96 h | Potency, µM (series often up to 28.7 µM), actives largely listed as inhibitors
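Erythrocytes infected with luciferase-expressing P. falciparum were dispensed at 2% hematocrit and 0.05% parasitemia (final), then incubated with compounds 96 hours at 37 C in 5% CO2. Luminescence after detection reagent addition reported growth.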
Pf growth 48h – inhibits P. falciparum growth in the first generation, 48 h. AID 504832. P. falciparum luciferase growth in erythrocytes, 48 h. 310,000 compounds, 5.9% hits. Potency, µM (highest dose often 28.7 µM), usual class: inhibitors
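Luminescence readout; reporter = integrated firefly luciferase in P. falciparum. RBC culture at 2% hematocrit, 0.1% parasitemia final, 37 C/5% CO2; decreased signal taken as growth inhibition.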
Numbers stand for hits; ! = not active in a repeat; [ ] = another dose, or the depositor's remark. Only some compounds are listed: those with a hit (about 13% of all), similar ones and a draw of the others. Unless noted, calls come from the whole dose curve; as a rule, active = well fitted inhibition curve with a large enough effect; inconclusive = small, poorly fitted or top-dose-only effect, or another doubt; inactive = no such curve, though single readings can be large or run the other way.

CC(C)Sc1cc(N2CCCC2)nc(-c2ccc(F)cc2)n1 was read as HCMV antiviral inactive, HCV inhibitor inactive, Pf growth 96h inconclusive and Pf growth 48h 13.1µM.
Screening C=Cc1ccc(Cn2c(C(=O)O)c(CNC3CCCCC3)c3ccc(OC)cc32)cc1 returned HCMV antiviral inactive.
For CC(C)(C)N1C(=O)c2ccccc2NC(=O)C1C(=O)Nc1ccc2c(c1)OCCO2 (configuration not stated) the results were HCMV antiviral inactive.
`O=C(c1c[nH]c(C(=O)C(Cl)(Cl)Cl)c1)c1ccccc1Br` gave HCMV antiviral inactive, HCV inhibitor inactive, Pf growth 96h inconclusive and Pf growth 48h 13µM.
`Cc1ccc2[nH]c3c(NCc4ccco4)ncnc3c2c1` gave HCMV antiviral -94, HCV inhibitor 11µM, Pf growth 96h inconclusive and Pf growth 48h inconclusive.
`CCCCn1c(=O)n(CC(=O)Nc2c(CC)cccc2CC)c(=O)c2c1nc(CO)n2CCC` gave HCMV antiviral inactive, HCV inhibitor inactive, Pf growth 96h inconclusive and Pf growth 48h inactive.
`Clc1ccccc1CN(Cc1ccco1)Cc1nnnn1C1CCCC1` gave HCMV antiviral inactive, HCV inhibitor 10µM, Pf growth 96h inactive and Pf growth 48h 7.4µM.
`O=S(=O)(/N=C(/NS(=O)(=O)c1ccccc1)c1ccccc1)c1ccccc1` gave HCMV antiviral -105.5, HCV inhibitor inactive, Pf growth 96h inactive and Pf growth 48h inactive.
Screening CCOc1cc(CNC(=O)c2ccc3c(c2)N(C)C(=O)C2CCCCN32)cc(OCC)c1OCC (configuration not stated) returned HCMV antiviral inactive.
`COC(=O)c1ccc(NC(=O)COc2coc(CN3CCc4ccccc43)cc2=O)cc1` gave HCMV antiviral inactive, HCV inhibitor inactive, Pf growth 96h inactive and Pf growth 48h inconclusive.
Screening CCOC(=O)C1=C(C)NC(=O)NC1c1cc2c(cc1Br)OCO2 (configuration not stated) returned HCMV antiviral inactive, HCV inhibitor inconclusive, Pf growth 96h inactive and Pf growth 48h 9.3µM.
COc1ccc(OC)c(CN2CCN(C(=O)c3cc4ccccc4cc3O)CC2)c1 was read as HCMV antiviral inactive, HCV inhibitor inactive, Pf growth 96h 2.3µM and Pf growth 48h 4.7µM.
Cc1ccc(S(=O)(=O)N2c3ccccc3OCC2C(C)(C)C)cc1 (configuration not stated) was read as HCMV antiviral inactive, HCV inhibitor inactive, Pf growth 96h inconclusive and Pf growth 48h 9.3µM.
`CCC(=C(c1ccc(O)cc1)c1ccc(OCCN(C)C)cc1)c1ccccc1` gave HCMV antiviral inactive.
`COC(=O)C1=COC(C)C2CN3CCc4c([nH]c5cc(OC)c(OC)cc45)C3CC12` (configuration not stated) gave HCMV antiviral inactive, HCV inhibitor inconclusive, Pf growth 96h 0.83µM and Pf growth 48h inconclusive.
Cc1ccc(NC(=O)c2c(C)nc3sc(C(=O)Nc4ccc(F)cc4)c(N)c3c2-c2ccc(Cl)cc2)c(C)c1 was read as HCMV antiviral inactive.
For CCOC(=O)C1CCN(C(=O)CCn2c(=O)[nH]c3ccccc3c2=O)CC1 the results were HCMV antiviral inactive, HCV inhibitor inactive, Pf growth 96h inconclusive and Pf growth 48h inactive.
Screening Cc1cc(C)cc(-n2c(SCC(=O)Nc3ccccc3)nc3c(oc4ccccc43)c2=O)c1 returned HCMV antiviral inactive.
Screening O=C(NCCO)C(c1ccccc1)c1ccccc1 returned HCMV antiviral inactive, HCV inhibitor inactive, Pf growth 96h inconclusive and Pf growth 48h inactive.
Screening COc1ccc2c(c1)OC[C@H]1[C@H]2N2C(=O)c3ccc(C)cc3NC(=O)[C@@]2(C)[C@H]1c1ccccc1 returned HCMV antiviral inactive and HCV inhibitor inconclusive.
For CN(C)CCN(CC1CCCN(Cc2ccccc2F)C1)C(=O)c1ccc(F)cc1 (configuration not stated) the results were HCMV antiviral inactive, HCV inhibitor inconclusive, Pf growth 96h inactive and Pf growth 48h inconclusive.
CC(=O)Nc1ccc(NC(=O)c2nc(S(=O)(=O)Cc3ccc(F)cc3)ncc2Cl)cc1 was read as HCMV antiviral -99.8.
Cc1nn(-c2ccccc2)c(C)c1NC(=O)COC(=O)CC(C)c1ccccc1 (configuration not stated) was read as HCMV antiviral -62.5, HCV inhibitor inconclusive, Pf growth 96h inactive and Pf growth 48h inactive.
Screening Cc1ccc(NC(=O)CSc2nccn2Cc2ccco2)cc1Cl returned HCMV antiviral inactive.
For Cc1ccc(C)c(Nc2nn3c(=O)c4ccc(C(=O)NCCc5ccccc5)cc4nc3s2)c1 the results were HCMV antiviral inactive.
For COc1ccc(NC(=O)Cn2c(=O)n(-c3cc(C)cc(C)c3)c(=O)c3oc4ccccc4c32)cc1OC the results were HCMV antiviral -84.
`C=CCn1c(SCC(C)=O)nc2scc(-c3ccco3)c2c1=O` gave HCMV antiviral inactive, HCV inhibitor inactive, Pf growth 96h inactive and Pf growth 48h inactive.
COC(=O)c1cc(NC(=O)CC2CCCC2)cc(C(=O)OC)c1 was read as HCMV antiviral -64, HCV inhibitor inactive, Pf growth 96h inconclusive and Pf growth 48h inconclusive.
For CC(=O)N1CCN(S(=O)(=O)c2ccc(C)cc2)C1c1ccc(N(C)C)cc1 (configuration not stated) the results were HCMV antiviral inactive, HCV inhibitor inactive and Pf growth 96h inactive.
Screening COc1cccc(-c2csc(N3CCN(C(=O)Nc4ccc(F)cc4)CC3)n2)c1 returned HCMV antiviral inconclusive, HCV inhibitor 7.9µM, Pf growth 96h inactive and Pf growth 48h inconclusive.
Screening O=C(CC(C(=O)O)C1CCCO1)NCc1ccccc1 (configuration not stated) returned HCMV antiviral -101.3, HCV inhibitor inactive, Pf growth 96h inactive and Pf growth 48h inactive.
Screening COc1ccc(-c2nc3sc(CCNC(=O)C(=O)Nc4ccc(C)c(C)c4)c(C)n3n2)cc1 returned HCMV antiviral inactive.
O=C(Nc1ccc2oc(-c3ccccc3)nc2c1)c1ccccc1F was read as HCMV antiviral -89.3, HCV inhibitor inconclusive, Pf growth 96h inconclusive and Pf growth 48h inactive.
`CC(C(=O)N1CCCC1)c1ccc([N+](=O)[O-])cc1` (configuration not stated) gave HCMV antiviral inactive, HCV inhibitor inactive, Pf growth 96h 15µM and Pf growth 48h inactive.
`CCCCCCCN1C2=NCCN2c2ccccc21` gave HCMV antiviral inactive, HCV inhibitor inconclusive, Pf growth 96h inconclusive and Pf growth 48h inconclusive.
CC(=O)N1N=C(c2ccc3nccnc3c2)CC1c1ccccc1 (configuration not stated) was read as HCMV antiviral inactive, HCV inhibitor inactive, Pf growth 96h inactive and Pf growth 48h inactive.
For CC(=O)Oc1ccc(OC(C)=O)c(S(=O)(=O)c2ccc(C)c(C)c2)c1 the results were HCMV antiviral inactive, HCV inhibitor inactive, Pf growth 96h 12µM and Pf growth 48h inactive.
Screening CC[n+]1c(-c2ccccc2)c2cc(N)ccc2c2ccc(N)cc21 returned HCMV antiviral -100, HCV inhibitor inconclusive, Pf growth 96h 0.003µM! and Pf growth 48h 0.048µM.
COc1ccc(-c2noc3c2-c2nc(-c4ccc(C)cc4)sc2CC3)cc1 was read as HCMV antiviral inconclusive and HCV inhibitor inactive.

Screening results deposited in PubChem BioAssay by National Center for Advancing Translational Sciences (NCATS).
